Screens from PubChem BioAssay.
M4 PAM = positive allosteric modulators of human muscarinic M4 receptor. P08173. CHO-K1 hM4/Gqi5, Fluo-8 calcium fluorescence, ACh EC20; 0% = ACh EC20, 100% = maximal ACh. activation, % at 3 µM. 360,000 tested, 0.4% active. AID 624126;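 active = activation above its plate's cutoff, the mean activation of sample wells plus 3 SD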
Target sequence (P08173 whole entry, looked up): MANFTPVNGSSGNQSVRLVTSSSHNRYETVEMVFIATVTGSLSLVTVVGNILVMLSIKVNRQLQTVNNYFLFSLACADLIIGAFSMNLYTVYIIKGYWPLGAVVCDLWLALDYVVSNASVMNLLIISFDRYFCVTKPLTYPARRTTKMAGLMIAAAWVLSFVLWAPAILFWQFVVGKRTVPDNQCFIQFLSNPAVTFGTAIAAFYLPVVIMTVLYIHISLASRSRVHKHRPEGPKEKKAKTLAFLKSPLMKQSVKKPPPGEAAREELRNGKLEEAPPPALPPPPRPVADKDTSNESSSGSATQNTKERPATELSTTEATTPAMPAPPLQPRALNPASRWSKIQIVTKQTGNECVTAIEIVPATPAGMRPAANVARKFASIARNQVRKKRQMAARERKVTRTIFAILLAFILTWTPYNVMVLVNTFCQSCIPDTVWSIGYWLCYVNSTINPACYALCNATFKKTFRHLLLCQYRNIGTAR
CHRM4 agonist = CHRM4 agonism in calcium assay; P08173; CHO-K1 hM4/Gqi5, Fluo-8 calcium fluorescence; vehicle 0%, full acetylcholine response 100%; activation, % at 3 µM; 360,000 tested, 0.14% active; AID 624127;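 active = activation above the run mean over all test wells plus 3 SD, cut at about 32% in these data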;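 also: peak over basal fluorescence ratio per well then scaled between controls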
M4 antag = antagonists of human muscarinic M4 receptor (CHRM4) | 360,000 tested, 0.73% active | inhibition, % at 3 µM | P08173 | CHO-hM4 cells, ACh EC80, Fluo-8 calcium fluorescence;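 active = inhibition above its plate's cutoff, the mean inhibition of sample wells plus 3 SD, cut at about 27% in these data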
CHO-K1 Ca antag = counter-screen for M1 antagonists: effect in parental CHO-K1 cells | ATP-induced calcium, Fluo-8 fluorescence | inhibition, % at 3 µM | 360,000 tested, 0.6% active | AID 602250;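 active = inhibition above a per-plate cutoff, the plate's mean sample inhibition plus 3 SD, cut at about 24% in these data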
M1 PAM parental = M1 PAM counterscreen hit in parental CHO-K1 cells; ATP EC20, Fluo-8 calcium fluorescence; 0% at ATP EC20, 100% at ATP max; 360,000 tested, 0.02% active; activation, % at 3 µM;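 active = activation above the run cutoff, the mean activation of all test compounds plus 3 SD, cut at about 40% in these data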;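 also: peak over basal fluorescence ratio in a 140 s read after ATP addition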
CHO-K1 Ca ag = M1 agonist counterscreen hit in parental CHO-K1 cells | Fluo-8 calcium fluorescence; scaled to maximal ATP response, vehicle zero | activation, % at 3 µM | 360,000 tested, 0.48% active; in the data active = activation above about 15%;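 also: untransfected CHO-K1 host cells lacking M1 receptor as counterscreen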
Large screens that a line does not name were inactive. The list is not random: actives were taken first. Their share in the collection is about 2%.

NNS(=O)(=O)c1ccc(Sc2ccccn2)c([N+](=O)[O-])c1	none
O=C(Nc1nc(-c2ccccc2)cs1)c1ccc(N2CCOCC2)c([N+](=O)[O-])c1	M4 antag 43.6, CHO-K1 Ca antag 25.4
Cc1ccc2nc(Nc3ccccc3)c(/C=N/O)c(=O)n2c1	CHO-K1 Ca antag 26
O=C(NCc1ccccc1)[C@@H]1CCCN1C(=O)[C@@H]1CCCN1C(=O)c1cccc2ccccc12	none
Cc1ccc(C(=O)OCC(=O)c2ccc(Br)cc2)cc1S(=O)(=O)N1CCOCC1	none
CC1CN(C(=O)CCc2cc(C(C)(C)C)c(O)c(C(C)(C)C)c2)CC(C)O1 (stereo not drawn)	CHO-K1 Ca antag 27
O=C(Nc1ccccc1F)C1CCCN1S(=O)(=O)c1cccc2nsnc12 (stereo not drawn)	CHO-K1 Ca antag 58.2
COc1ccccc1NC(=O)C(=O)N1CCCC1	CHO-K1 Ca ag 15.9
COc1ccccc1NC(=O)N1CCCC1	none
Cc1ccc(S(=O)(=O)NCC(=O)NCCc2c[nH]c3ccccc23)cc1C	none
S=C1Nc2ccccc2CS1	none
COc1ccc(C(=O)c2cnc(/N=C/N(C)C)s2)cc1	CHO-K1 Ca antag 33
CCN(CC)CCNC(=O)c1ccc(NC(=O)c2ccccc2-c2ccc(C(F)(F)F)cc2)cc1	M4 antag 70.8
CSc1ccc(CN2CCC(Oc3ccc(C(=O)N4CCCC4)cc3)CC2)cc1	M4 antag 29
O=C(CCN1CCC2CCC(C2)C1)c1ccccc1 (stereo not drawn)	none
COc1ccc(CC(=O)NCc2n[nH]c(=S)n2-c2ccccc2)cc1	none
Cn1c(O)c(N=NC(=O)c2ccco2)c2ccccc21	none
Cc1cc(NC(=O)Nc2cccc([N+](=O)[O-])c2)no1	none
C=CCn1c(SCCC)nc(O)cc1=O	CHRM4 agonist 62.1
Cc1ccc(-c2csc(N/N=C/c3ccco3)n2)cc1	none
O=C(CCS(=O)(=O)c1ccc(Br)cc1)Nc1ccccn1	CHO-K1 Ca antag 24
O=C(c1ccccc1NS(=O)(=O)c1ccc(Br)s1)N1CCCC1	none
CC(C)CN(CC(C)C)C(=O)CCCC(=O)N(CC(C)C)CC(C)C	none
O=C1C2C3C=CC(C4CC34)C2C(=O)N1c1cccc2ccccc12 (stereo not drawn)	CHO-K1 Ca ag 18
CCN1/C(=C/c2sc(-c3ccccc3C)c[n+]2C)Sc2ccccc21	CHO-K1 Ca antag 34.4
COc1ccc(CCNC(=O)c2ccc(CS(=O)(=O)c3ccc(C)cc3)o2)cc1OC	none
COc1ccc(Nc2nc3ccc(C)cn3c(=O)c2/C=N/O)cc1	none
CCOC(=O)N1CCN(C(=O)CC(C(=O)N2CCc3ccccc32)n2ccnc2)CC1 (stereo not drawn)	none
CCc1cccc(NS(=O)(=O)c2csc(C(N)=O)c2)c1	CHO-K1 Ca ag 16
Cc1ccc(S(=O)(=O)N2CCN(C(=O)Cn3nc(C)c([N+](=O)[O-])c3C)CC2)cc1	none
C[N+]1(CC(=O)OC2CCCCCCCCCCC2)CCCC1	M4 antag 35
CCc1ccc(Nc2cc(=O)n(C3CCCCC3)c(=O)[nH]2)cc1	CHO-K1 Ca ag 19.0
CCOC(=O)c1nn(-c2ccc(F)cc2)c(=O)c2c(N)scc12	none
CCC1(c2ccc(F)cc2)NC(=O)N(CC(=O)c2cc(C)n(C3CC3)c2C)C1=O (stereo not drawn)	CHO-K1 Ca ag 25.6
O=C(Nc1ccc(F)cc1)c1nc(S(=O)(=O)Cc2ccccc2)ncc1Cl	M4 antag 35.7
Cc1ccc(C)c(N2CCN(S(=O)(=O)c3ccc4c(c3)NC(=O)CO4)CC2)c1	none
Cc1ccc(OCCCCn2ccnc2C)c(C)c1	none
O=C1Nc2ccc(Cl)cc2C12OCCCO2	none
CC(=O)Nc1cccc(-c2nc3ccc(NC(C)=O)cc3s2)c1	none
COC(=O)c1ccc(NC(=O)CCn2cccc2)cc1	none
O=C(CN1CCCCCC1)N1c2ccccc2C=Cc2ccccc21	M4 antag 95
COc1ccc(N2C(=O)CC(N3CCN(S(=O)(=O)c4c(C)cc(C)cc4C)CC3)C2=O)cc1 (stereo not drawn)	none
CC(C)C[C@H](NC(=O)OC(C)(C)C)c1nnc(SCc2cccc(F)c2)o1	none
CCCNC(=O)Cn1c(=O)/c(=C/c2ccc(-c3ccc([N+](=O)[O-])cc3)o2)s/c1=C\C(=O)C(C)(C)C	CHRM4 agonist 35, CHO-K1 Ca antag 31, CHO-K1 Ca ag 32
O=C(COC(=O)Cc1c(F)cccc1Cl)NCCC1=CCCCC1	none
CCOC(=O)c1oc2c(C)c(O)ccc2c(=O)c1-c1nncn1-c1ccccc1	CHO-K1 Ca antag 31
N=C1/C(=C/c2coc3ccccc3c2=O)C(=O)N=C2SC(c3ccco3)=NN12	CHRM4 agonist 64.3, CHO-K1 Ca antag 33.6, CHO-K1 Ca ag 62.8
CC1(C(=O)NC(=S)NNC(=O)c2ccncc2)CCCCC1	CHRM4 agonist 44, CHO-K1 Ca ag 28
COc1ccc2[nH]c3c(NCCC4=CCCCC4)ncnc3c2c1	CHO-K1 Ca ag 15.1
O=C(Cn1ncc2c([nH]c3ccccc32)c1=O)NCCc1ccccc1	M4 PAM 19
CC(C)NC(=S)N/N=C/C1=CCC2CC1C2(C)C (stereo not drawn)	none
COc1ccc(NC(=O)c2ccc3ccccc3c2OC)cc1	CHO-K1 Ca ag 22.0
CCOCc1nnc(NC(=O)c2cc(OC)c(OC)cc2[N+](=O)[O-])s1	M4 PAM 21.8
O=C(NCCc1ccc(Cl)cc1)c1ccc(CS(=O)Cc2ccccc2Cl)o1 (stereo not drawn)	none
O=S(=O)(c1ccc(Cl)cc1)N1CCN(C(=S)Nc2ccccc2F)CC1	CHO-K1 Ca ag 17
CC1=Nc2cc(C(=O)N3CCCCC3)ccc2Sc2ccc(C)cc21	none
O=C(COC(=O)c1ccccc1O)Nc1ccc(OC(F)F)cc1	none
OC12CCCCC1C(c1ccc3c(c1)OCO3)N(Cc1ccc(F)cc1)CC2 (stereo not drawn)	CHO-K1 Ca ag 26.5
COc1cccc(CN2CCN(C(=O)c3ccc(-c4ccccc4)cc3)CC2)c1OC	CHO-K1 Ca ag 16
CN(/N=C/c1ccc(-c2ccc([N+](=O)[O-])cc2)o1)c1ccccc1	CHO-K1 Ca antag 30, CHO-K1 Ca ag 17
C[C@H](NC(=O)c1ncn(Cc2ccccc2)c1C(=O)N[C@@H](C)c1ccccc1)c1ccccc1	none
C#CCOCCOCCOCCNc1nc(N2CCN(C(=O)[C@H]([C@@H](C)CC)n3cc(CCCN=C(N)N)nn3)CC2)nc(N2CCN(C(=O)[C@H](CCCCN)n3cc(CCC(=O)O)nn3)CC2)n1	none
Fc1ccc(-n2nnnc2-c2cnc(-c3cccs3)nc2C(F)(F)F)cc1	M4 antag 48.2
